Assay [1] in a line: qHTS assay for small molecule agonists of the p53 signaling pathway (AID 651631; calls by dose curve; also: nearly all actives have a fitted effect of over 15% in size; also: potency is read from the fitted curve at half-maximal effect). The procedure, abridged:
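Quantitative high-throughput format: 4,000 p53RE-bla HCT-116 cells/well, 5 h pre-incubation, 16 h compound exposure at 37 °C, 2 h room-temperature substrate step, fluorescence intensity measured.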
A general note: Quantitative high-throughput screening tests each substance at several concentrations.

Assay [2] is described as follows: qHTS assay for small molecules that induce genotoxicity in human embryonic kidney cells expressing luciferase-tagged ATAD5 (AID 651632). Also: nearly all actives have a fitted effect of over 15% in size. Also: potency is read from the fitted curve at half-maximal effect. In a few lines:
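Genotoxicity read-out via ATAD5-luciferase: HEK293T cells, 16 hr compound incubation at 37C, Amplite detection.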

Assay [3] can be described thus: qHTS assay for small molecule agonists of the p53 signaling pathway - cell viability (AID 651633; calls by dose curve; also: nearly all actives have a fitted effect of over 30% in size; also: potency is read from the fitted curve at half-maximal effect). The procedure, abridged: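 p53RE-bla cells were treated with compound for 16 hours at 37 C. Cytotoxicity was then measured as CellTiter-Glo luminescence after 30 min at room temperature.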
Assay [4] in a line: qHTS assay for small molecules that induce genotoxicity in human embryonic kidney cells expressing luciferase-tagged ATAD5 - cell viability (AID 651634; calls by dose curve; also: nearly all actives have a fitted effect of over 25% in size; also: potency is read from the fitted curve at half-maximal effect). The procedure, abridged: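 Live-cell protease activity (CellTiter-Fluor, fluorescence) indicates viability. HEK293T cells with luciferase-tagged ATAD5; 15.5 hr compound treatment at 37C.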
Assay [5] in a line: qHTS assay for small molecule disruptors of the mitochondrial membrane potential - cell viability (AID 720634; calls by dose curve; also: nearly all actives have a fitted effect of over 20% in size; also: potency is read from the fitted curve at half-maximal effect). The procedure, abridged: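 Human hepatoma HepG2 cells were treated for 1 hr with test chemicals, then given m-MPI dye and CellTiter-Glo. Cell viability reflects luminescence proportional to cellular ATP.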
Assay [6] can be described thus: qHTS assay to test for compound auto fluorescence at 590 nm (red) in HepG2 cells (AID 720674). In a few lines:
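Fluorescence at 590 nm emission following 540 nm excitation was recorded from HepG2 wells one hour after compound transfer, with DMSO-only wells as vehicle and Rose Bengal sodium equivalency as the scale.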

Assay [7] can be described thus: qHTS assay to test for compound auto fluorescence at 535 nm (green) in HepG2 cells (AID 720675).
Assay [8] is described as follows: qHTS assay to test for compound auto fluorescence at 460 nm (blue) in HEK293 cells (AID 720678). The procedure, abridged: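 Triamterene serves as the blue fluorophore standard. Compound signal at 405/460 nm is read in HEK293 wells (2,000 cells, 10% dialyzed FBS) after overnight treatment at 37C.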
A short description of assay [9]: qHTS assay to test for compound auto fluorescence at 590 nm (red) in HEK293 cells (AID 720679). In a few lines:
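We plated HEK293 cells in 10% dialyzed FBS medium, let them adhere for 4-5 hr, then added 23 nL compound. Overnight at 37C and 5% CO2 preceded fluorescence measurement at 540/590nm.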

The nature of assay [10]: qHTS assay to test for compound auto fluorescence at 535 nm (green) in HEK293 cells (AID 720680).
Assay [11] is described as follows: qHTS assay to test for compound auto fluorescence at 460 nm (blue) in HEK293 cell free culture (AID 720681). In a few lines:
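Compounds were added to cell-free DMEM with 10% FBS and fluorescence read directly. The blue channel used 405 nm excitation and 460 nm emission, with triamterene as the reference fluorophore.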

Assay [12] in a line: qHTS assay to test for compound auto fluorescence at 535 nm (green) in HEK293 cell free culture (AID 720682). The procedure, abridged: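 Measurement is a direct plate read of green fluorescence (485 nm in, 535 nm out) after compound addition to serum-supplemented DMEM lacking cells, with fluorescein used to express intensities.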
Assay [13] can be described thus: qHTS assay to test for compound auto fluorescence at 590 nm (red) in HEK293 cell free culture (AID 720683). In a few lines: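 Cell-free wells of DMEM with 10% FBS received compound, and intrinsic fluorescence was read at excitation/emission 540/590 nm. Values expressed as equivalence to Rose Bengal sodium.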
Assay [14] can be described thus: qHTS assay to test for compound auto fluorescence at 590 nm (red) in HepG2 cell free culture (AID 720684). The procedure, abridged:
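Compounds are added to culture medium (MEM, 10% FBS) lacking cells, then fluorescence is read at excitation 540 nm, emission 590 nm, with Rose Bengal sodium as the equivalency standard.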

A short description of assay [15]: qHTS assay to test for compound auto fluorescence at 460 nm (blue) in HepG2 cell free culture (AID 720685). In a few lines: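 Compound (23 nL) or DMSO pinned into cell-free MEM with 10% FBS; blue fluorescence read at 405/460 nm excitation/emission, expressed as auto-fluorescence equivalency to triamterene.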
Assay [16] in a line: qHTS assay to test for compound auto fluorescence at 535 nm (green) in HepG2 cell free culture (AID 720686).
A short description of assay [17]: qHTS assay to test for compound auto fluorescence at 460 nm (blue) in HepG2 cells (AID 720687). In a few lines:
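HepG2 cells in MEM with 10% FBS, attached overnight at 37 C, were exposed to compound or DMSO for 1 hr at 37 C, 5% CO2. Blue fluorescence was read at 405/460 nm, with triamterene as reference fluorophore.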

Assay [18] is described as follows: qHTS assay for small molecule disruptors of the mitochondrial membrane potential (AID 720635). Also: potency is read from the fitted curve at half-maximal effect. The procedure, abridged:
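HepG2 cells exposed to compound 1 hr at 37C, then Mito-MPS dye 30 min. Ratio read of aggregate (540/590 nm) versus monomer (490/535 nm) fluorescence.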

Assay [19] addresses Glucocorticoid receptor (Homo sapiens) (UniProt P04150). Put plainly: qHTS assay to identify small molecule agonists of the glucocorticoid receptor (GR) signaling pathway (AID 720691; active = well fitted activation curve with a large enough effect in the signal ratio in the repeat runs, not every such curve was filed as active; the % refers to the signal ratio). In a few lines: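 Beta-lactamase reporter activity, read as fluorescence intensity, was measured in GR-bla HeLa cells exposed to compounds for 18 h at 37 C and then loaded with LiveBLAzer B/G FRET substrate for 2 h at room temperature.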

The target is the same in assay [20]. Put plainly: qHTS assay to identify small molecule antagonists of the glucocorticoid receptor (GR) signaling pathway (AID 720692; active = well fitted inhibition curve with a large enough effect in the signal ratio in the repeat runs, not every such curve was filed as active; the % refers to the signal ratio). The procedure, abridged: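 Fluorescence from cleaved LiveBLAzer B/G FRET substrate reports GRE-driven beta-lactamase in HeLa cells; compounds are tested against 5 nM dexamethasone (final) over 18 h at 37 C, substrate incubation 2 h at room temperature.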

Results filed as inconclusive are left out. Active and inactive are the calls of the source. Unless noted, calls follow the shape of the dose curve; as a rule, active = well fitted curve in the direction sought with a large enough effect in the repeat runs; inconclusive = weak or mixed curves; inactive = no such curve, though single readings can be large; an effect the other way counts as inactive or inconclusive.

Glucocorticoid receptor (Homo sapiens), sequence (P04150 whole entry, looked up): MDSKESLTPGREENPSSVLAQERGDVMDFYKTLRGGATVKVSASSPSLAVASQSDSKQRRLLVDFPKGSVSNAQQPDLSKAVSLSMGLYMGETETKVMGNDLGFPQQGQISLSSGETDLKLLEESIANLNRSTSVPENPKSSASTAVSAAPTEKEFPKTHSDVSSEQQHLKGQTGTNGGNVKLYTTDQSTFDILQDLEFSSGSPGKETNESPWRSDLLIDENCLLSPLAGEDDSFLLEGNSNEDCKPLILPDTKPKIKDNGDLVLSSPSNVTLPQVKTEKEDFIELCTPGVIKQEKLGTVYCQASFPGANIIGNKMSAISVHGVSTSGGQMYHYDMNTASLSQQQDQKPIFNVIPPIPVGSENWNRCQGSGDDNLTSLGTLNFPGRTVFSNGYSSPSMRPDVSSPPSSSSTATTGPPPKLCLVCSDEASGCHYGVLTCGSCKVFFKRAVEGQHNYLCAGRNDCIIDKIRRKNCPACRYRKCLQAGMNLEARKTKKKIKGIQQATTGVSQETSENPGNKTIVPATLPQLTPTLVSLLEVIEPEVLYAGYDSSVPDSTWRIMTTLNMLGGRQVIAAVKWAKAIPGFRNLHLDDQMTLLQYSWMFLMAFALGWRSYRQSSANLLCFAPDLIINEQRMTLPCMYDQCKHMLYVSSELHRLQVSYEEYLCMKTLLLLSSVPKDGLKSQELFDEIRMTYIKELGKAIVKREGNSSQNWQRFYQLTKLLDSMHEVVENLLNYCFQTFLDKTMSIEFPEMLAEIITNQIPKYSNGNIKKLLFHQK

As for `C[C@@H](O[C@H]1OCCN(Cc2n[nH]c(=O)[nH]2)[C@H]1c1ccc(F)cc1)c1cc(C(F)(F)F)cc(C(F)(F)F)c1`, the Potency in assay [1] is 29.8 µM (active); in assay [3], 23.7 µM (active); in assay [4] it was 23.7 µM (active). In addition, the Potency result in assay [2], in assay [5], in [8], in [11], in assay [15] and in assay [17] was “inactive” each time. Moreover, the outcome in assay [6], in assay [7], in [9], in assay [10], in [12] and in assay [13] was inactive. In addition, the outcome in assay [14] and in [16] was inactive.

Consider `Clc1ccc(Nc2nnc(Cc3ccncc3)c3ccccc23)cc1`, for which the Potency result in assay [1], in assay [2], in assay [3], in assay [4], in assay [8] and in [11] was “inactive” in each case. The Potency result in [15], in [17] and in assay [19] was “inactive” throughout. The Potency in assay [5] was 18.8 µM (active); in assay [18] it was 26.6 µM (active). Also, the compound was called inactive in assay [9], in assay [10], in [12], in assay [14] and in [16].

Consider `N#[N+]c1ccc2c(S(=O)(=O)[O-])cccc2c1O`, for which the Potency result in assay [1], in [2], in [3], in [4], in [5] and in assay [8] was “inactive” each time. The Potency entry in assay [11], in assay [15] and in assay [17] was “inactive” in each case. Besides, the outcome in [7], in assay [10], in [13], in assay [14] and in assay [16] was inactive.

For the compound `CC[C@]1(O)C[C@H]2CN(CCc3c([nH]c4ccccc34)[C@@](C(=O)OC)(c3cc4c(cc3OC)N(C=O)[C@H]3[C@@](O)(C(=O)OC)[C@H](OC(C)=O)[C@]5(CC)C=CCN6CC[C@]43[C@@H]65)C2)C1`, the Potency in assay [1] is 0.0084 µM (active); in assay [2], 0.75 µM (active); in assay [4], 0.0473 µM (active); in assay [18], 3.76 µM (active). Also, the Potency entry in assay [3], in assay [5], in assay [8], in assay [11], in [15] and in [17] was “inactive” each time. In addition, the Potency entry in assay [19] was “inactive”. Also, the compound was called inactive in assay [7], in [9], in assay [10], in assay [12], in assay [14] and in assay [16].

As for `CCC(=O)OC`, the Potency entry in assay [1], in assay [2], in assay [3], in [4], in [5] and in assay [8] was “inactive” each time. In addition, the Potency result in assay [11], in assay [15], in assay [17], in [19] and in assay [20] was “inactive” throughout. For the same compound, the call in assay [6], in assay [7], in assay [10], in assay [12], in assay [13] and in assay [14] was inactive.

As to `CC(=O)Nc1ccc(C)cc1C`, the Potency result in assay [1], in [2], in [3], in assay [4], in assay [5] and in assay [8] was “inactive” throughout. Further, the Potency entry in assay [11], in assay [15] and in assay [17] was “inactive” each time. Also, the outcome in assay [6], in assay [9], in assay [10], in [12], in [13] and in assay [14] was inactive. Further, the outcome in assay [16] was inactive.

For `CC(C)=CC(=O)C=C(C)C`, the Potency entry in [1], in assay [2], in assay [3], in assay [4], in [5] and in assay [8] was “inactive” throughout. Further, the Potency entry in assay [11], in assay [15] and in assay [17] was “inactive” each time. Also, the call in assay [6], in assay [7], in assay [10], in assay [12], in [13] and in [14] was inactive. The compound was called inactive in assay [16].

Consider `CC(=O)OCCN(CCOC(C)=O)c1ccc(N=Nc2ccc([N+](=O)[O-])cc2C#N)cc1`, for which the Potency entry in [1], in assay [2], in assay [3], in assay [8], in [11] and in assay [15] was “inactive” each time. Moreover, the Potency result in assay [17] and in [19] was “inactive” in each case. In addition, the Potency in [4] is 61.1 µM (active); in assay [18], 6.86 µM (active). The compound was called inactive in [6], in assay [7], in assay [9], in assay [10], in assay [12] and in assay [13]. Further, the compound was classed as inactive in assay [14] and in [16].

The values are drawn from PubChem BioAssay (Tox21).
